Assay outcomes from PubChem.
Mdm2 MdmX PPI: inhibitors of human Mdm2-MdmX association, primary screen, cell-based, luminescence, split luciferase, SaOS-2, uHTS; hit rate 3% among 330,000; inhibition, % at 8 µM; SaOS-2 split-luciferase Mdm2/MdmX complementation;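 active = inhibition of at least 50% at 8 µM in the primary screen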
Target sequence (O15151 whole entry, looked up): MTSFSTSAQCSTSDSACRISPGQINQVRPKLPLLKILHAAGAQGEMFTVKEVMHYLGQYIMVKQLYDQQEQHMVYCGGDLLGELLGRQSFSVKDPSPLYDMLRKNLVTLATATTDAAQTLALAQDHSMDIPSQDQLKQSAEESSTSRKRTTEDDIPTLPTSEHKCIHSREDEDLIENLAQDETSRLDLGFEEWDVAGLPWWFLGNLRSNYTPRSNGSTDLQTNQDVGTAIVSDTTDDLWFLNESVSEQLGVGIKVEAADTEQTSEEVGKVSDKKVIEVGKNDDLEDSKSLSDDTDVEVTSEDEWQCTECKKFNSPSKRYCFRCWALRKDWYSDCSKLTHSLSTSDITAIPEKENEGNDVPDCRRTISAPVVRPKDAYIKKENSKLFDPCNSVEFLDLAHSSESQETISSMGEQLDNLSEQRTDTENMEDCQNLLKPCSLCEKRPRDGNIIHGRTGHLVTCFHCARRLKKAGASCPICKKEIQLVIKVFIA
Target sequence (Q00987 whole entry, looked up): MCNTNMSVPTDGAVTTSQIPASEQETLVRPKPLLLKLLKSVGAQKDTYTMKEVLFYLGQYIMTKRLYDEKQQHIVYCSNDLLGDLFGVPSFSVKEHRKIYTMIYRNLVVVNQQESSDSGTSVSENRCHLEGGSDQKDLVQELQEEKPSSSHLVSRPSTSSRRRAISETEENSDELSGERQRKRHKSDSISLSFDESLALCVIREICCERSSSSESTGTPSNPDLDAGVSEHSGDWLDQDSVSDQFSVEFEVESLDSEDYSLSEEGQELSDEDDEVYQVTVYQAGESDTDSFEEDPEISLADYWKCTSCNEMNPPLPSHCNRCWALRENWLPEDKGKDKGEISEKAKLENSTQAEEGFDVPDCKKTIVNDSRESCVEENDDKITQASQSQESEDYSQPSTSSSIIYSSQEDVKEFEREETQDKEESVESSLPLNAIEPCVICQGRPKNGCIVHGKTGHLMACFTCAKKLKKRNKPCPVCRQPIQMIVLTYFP
Gli-Sufu block: Gli-Sufu pathway antagonists, primary screen, luciferase luminescence, Sufu-KO-LIGHT cells, uHTS. Sufu-KO-LIGHT fibroblasts, Gli luciferase reporter luminescence. inhibition, % at 5 µM. hit rate 0.74% among 340,000;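 active = inhibition above about 55%, limit read from the data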;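 note: 0% = DMSO-treated cells and 100% = wells with medium but no cells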
KLF5 inh: KLF5 expression inhibitors, primary screen, DLD-1 cells, luminescence. DLD-1 KLF5 promoter-luciferase reporter. inhibition, % at 5 µM. hit rate 0.23% among 290,000. AID 1700, 2009;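 active = inhibition above a per-plate limit of that plate's mean compound inhibition plus 3 SD, cut at about 60% in these data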;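 note: 0% = DMSO wells and 100% = LY294002 at 200 µM; higher means less KLF5 promoter-driven luciferase light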
697 NFkB inh: inhibitors of PMA/ionomycin-induced NF-kB reporter, 697 cells, primary screen, B-cell NF-kB inhibitor project, cell-based, luminescence, uHTS. 697 B-cell NF-kB luciferase reporter, 16 h. inhibition, % at 4 µM. hit rate 0.33% among 330,000; in the data active = inhibition above about 35%
Jurkat NFkB inh: inhibitors of induced NF-kB luciferase reporter, primary screen, TCR NF-kB activation inhibitor project, cell-based, luminescence, uHTS. Jurkat, PMA/ionomycin-induced NF-kB luciferase reporter. inhibition, % at 4 µM. hit rate 0.53% among 330,000; in the data active = inhibition above about 50%
aSyn UTR inh: MLPCN primary screen, SNCA 5' untranslated region. alpha-synuclein 5'UTR reporter, inhibitor activity. inhibition, % (tested at 7.5 µM). hit rate 0.82% among 300,000. AID 1813, 2009; in the data active = inhibition above about 60%;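 note: H4 neuroglioblastoma cells stably carrying SNCA 5'UTR luciferase fusion; 0% = DMSO wells and 100% = positive control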
Jurkat NFkB conf: PMA/ionomycin-induced NF-kB reporter inhibitors, Jurkat retest, confirmation, T-cell NF-kB inhibitor project, cell-based, luminescence, single concentration | inhibition, % at 4 µM | hit rate 27% among 2,700 | Jurkat NF-kB luciferase, 16 h | shares compounds with Jurkat NFkB inh;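 active = inhibition reaching about 45% at 4 µM in either replicate, limit read from the data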;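 note: plate controls were PMA/ionomycin stimulated DMSO wells for no effect and unstimulated DMSO wells for full effect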
697 NFkB conf: PMA/ionomycin-induced NF-kB reporter inhibitors, 697 retest, confirmation, B-cell NF-kB inhibitor project, cell-based, luminescence, single concentration; shares compounds with 697 NFkB inh; hit rate 35% among 2,000; 697 B-cell NF-kB luciferase, 16 h; inhibition, % at 4 µM; AID 449746, 2010; in the data active = inhibition mostly above about 28%, no sharp cut-off; inactive = mostly below about 22%
Mdm2 MdmX conf: Mdm2-MdmX complex disruptors, retested hits, confirmation, luminescence, single concentration; hit rate 55% among 10,000; AID 489028, 2010; shares compounds with Mdm2 MdmX PPI; inhibition, % at 8 µM; Mdm2-MdmX binding, luminescent assay; in the data active = inhibition above about 40%
FLuc counter: full-length luciferase signal inhibition, confirmation, counter-screen for Mdm2/MdmX interaction inhibitor project, cell-based, single concentration, SaOS-2. shares compounds with Mdm2 MdmX PPI. SaOS-2 full-length luciferase counterscreen, luminescence. inhibition, % at 8 µM. hit rate 77% among 6,200. AID 504607, 2011;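 active = mean inhibition at 8 µM reaching about 37%, which flags the compound as non-specific, limit read from the data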;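 note: p53-null SaOS-2 cells with luciferase driven by a doxycycline-inducible promoter; compound on cells about two nights before reading with doxycycline added after day one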
Starred values were filed as active, the others as inactive; i = inactive; . = no result shown. Rows were chosen to be rich in hits. Some 4.1% of all compounds tested hit in one or more screens of this group.

SMILES	Mdm2 MdmX PPI	Gli-Sufu block	KLF5 inh	697 NFkB inh	Jurkat NFkB inh	aSyn UTR inh	Jurkat NFkB conf	Mdm2 MdmX conf	FLuc counter	others
COC(=O)c1cccc(NC(=O)NC(=O)c2ccc(Cl)cc2)c1	68.9*	-75.7	15.4	-33.5	85.9*	-11.6	2.9	42.8*	73.0*
COc1cc(/C=C2/SC(=Nc3ccc(O)cc3)NC2=O)ccc1O	74.1*	-21.9	36.1	-82.9	59.1*	-23.3	38.7	72.0*	68.2*
Cc1cccc(OCC(O)Cn2c(=N)n(Cc3ccccc3)c3ccccc32)c1 (stereo not given)	87.6*	7.8	-32.4	-41.9	62.1*	8.8	18.0	63.5*	64.1*
COc1ccc(/C=C2\CN(Cc3ccccc3)C/C(=C\c3ccc(OC)c(O)c3)C2=O)cc1O	97.7*	9.4	24.6	-65.5	52.6*	106.7*	9.8	100.2*	51.2*
NC1=NC[C@H](Cc2ccc(O)cc2)N1CCCCC1CCCCC1	50.5*	59.4*	.	40.6*	79.0*	-6.6	49.8*	17.4	.	697 NFkB conf=40.4*
NC(=O)c1ccsc1NC(=O)c1ccc(N2CCCC2=O)cc1	-170.0	-106.5	-81.9	-139.4	-160.9	.	-70.4	.	.
COc1ccc(-[n+]2c(C)cc(/C=C3\Sc4ccccc4N3C)cc2C)cc1	83.0*	.	15.8	99.6*	85.6*	-3.5	27.2	77.5*	16.4	697 NFkB conf=-21.6
Cc1ccc(-c2nnc(Nc3ccccc3)o2)cc1	-1.6	-72.1	-24.4	-303.3	-58.9	55.9	.	.	.	697 NFkB conf=-366.2
c1ccc2oc(-c3csc(N4CCOCC4)n3)cc2c1	-121.1	-100.8	-132.8	-216.4	-221.5	-2.6	-23.1	.	.
Oc1cccc(-c2nc3ccccc3s2)c1	-146.9	6.1	-75.9	-259.2	-147.9	-24.7	.	.	.	697 NFkB conf=-246.6
COC(=O)c1ccc(-c2nc3cc(Cl)c(N)cc3s2)cc1	-19.3	-67.3	-134.1	-258.1	-138.1	29.5	.	.	.	697 NFkB conf=-83.0
CCOC(=O)CN(Cc1ccccc1)C(=O)OC(C)(C)C	-15.9	.	-38.0	-7.1	-1.6	-2.9	.	.	.
CCn1cc2nc(SCC(=O)Nc3ccc(OC)cc3OC)n(Cc3ccc(OC)cc3)c(=O)c2n1	50.3*	-0.2	56.3	-22.5	51.5*	-6.3	29.9	42.0*	52.1*
O=C(N/N=C/c1ccsc1)c1cc(-c2cccs2)nc2ccccc12	23.5	-7.0	-6.5	-37.6	16.3	-15.0	.	.	.
Cc1cnccc1CNC(=O)CC1C(=O)NCCN1CC(C)(C)C (stereo not given)	10.6	0.5	-15.2	4.8	-28.5	2.1	.	.	.
O=C(Nc1ccccc1)C(=O)Nc1ccc2c(c1)N(C(=O)C1CC1)CCC2	-79.5	-89.9	.	-151.2	-163.0	-121.0	-71.2	.	.
FC(F)(F)c1nnc2c(Sc3ccc(Cl)cc3)nc3ccccc3n12	85.1*	19.9	-29.1	8.3	74.2*	37.4	4.5	94.8*	31.6
Cn1nc(C(=O)Nc2cccc(S(=O)(=O)N3CCOCC3)c2)c2ccccc2c1=O	27.6	23.2	.	5.5	2.0	.	.	.	.
Cc1cc(C(=O)Nc2nc3c(s2)CCCC3)cs1	-159.8	-32.8	-130.2	0.3	-164.8	-52.1	-97.1	.	.
CC(C)C(=O)Nc1ccc2nn(-c3ccccc3)nc2c1	-201.0	16.7	-59.7	-356.5	-255.4	-26.9	-165.8	.	.	697 NFkB conf=-329.3
CC[C@@]1(O)C(=O)OCc2c1cc1n(c2=O)Cc2cc3c(CN(C)C)c(O)ccc3nc2-1	87.8*	61.3*	.	-328.8	73.0*	25.9	95.0*	87.9*	52.0*	697 NFkB conf=-375.4
O=C(CCl)N(c1ccc(Cl)cc1)c1c[nH]c2ccccc12	68.8*	88.3*	-9.5	80.3*	70.6*	48.1	26.1	100.2*	52.0*	697 NFkB conf=36.0*
COc1ccc(NC(=O)C(=O)NCCC2CCCCN2S(=O)(=O)c2cccs2)cc1 (stereo not given)	52.5*	1.9	.	-26.8	60.8*	3.3	35.2	73.3*	74.8*
COc1ccc(OC)c2c1C(=O)C(Cl)=C(Cl)C2=O	96.4*	16.8	7.5	-111.0	60.3*	-88.8	67.8*	100.1*	2.1
COc1cccc(N/C(N)=N/c2nc(CSc3ccccn3)cc(=O)[nH]2)c1	52.4*	.	0.5	-44.6	57.9*	-30.4	56.1*	48.7*	79.3*
SMILES	Mdm2 MdmX PPI	Gli-Sufu block	KLF5 inh	697 NFkB inh	Jurkat NFkB inh	aSyn UTR inh	Jurkat NFkB conf	Mdm2 MdmX conf	FLuc counter	others
CC1=NN(c2nc(-c3ccc(Cl)cc3)cs2)C(=O)C1	1.3	-4.2	-18.2	-70.4	-42.4	-33.2	.	.	.
COc1cccc(C(=O)COC(=O)c2n[nH]c(=O)c3ccccc23)c1	7.4	19.0	12.5	18.6	6.0	8.1	.	.	.
C(=N\Nc1nc2ccccc2s1)/c1ccccn1	94.4*	74.8*	48.5	21.5	84.3*	100.9*	73.4*	95.5*	48.1*
COCCNC(=O)C(=O)Nc1ccc2c(c1)N(S(=O)(=O)c1cccs1)CCC2	55.6*	-8.3	.	3.2	60.1*	-17.5	24.4	72.2*	63.9*
Cc1ccc(C)c(C(C)NC(=O)c2ccc(Br)o2)c1 (stereo not given)	8.3	-23.5	-30.7	12.9	-4.1	-13.2	.	.	.
CCOCCCNC(=O)c1cc2c(s1)-c1ccccc1SC2	30.4	6.5	0.8	9.8	-11.0	-24.8	.	.	.
CCOc1ccc(-c2cc(CCCC(=O)Nc3cccc(OC)c3)no2)cc1	53.9*	5.2	2.4	48.3*	55.7*	67.5*	60.6*	44.9*	61.0*	697 NFkB conf=48.2*
Cc1ccc(-c2csc(N3C(=N)SCC3=O)n2)cc1	-135.9	-91.3	-48.1	-268.0	-103.5	-161.7	.	.	.	697 NFkB conf=-168.9
